High-throughput results from PubChem BioAssay.
Hits are enriched below; roughly 27% of the tested compounds scored in any of these assays.
Cav32 inh – inhibitors of human Cav3.2 T-type calcium channel. O95180. Cav3.2-expressing cells, Fluo-4 calcium fluorescence FDSS; hits give low values. B-score at 10 µM. actives 4% (n = 100,000). AID 449739;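 active = single-dose well whose peak fluorescence ratio is a statistical outlier from its plate by either plate-standardised score or position-corrected B-score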
CYP2C19 act – cytochrome P450 2C19 (human) activation | recombinant CYP2C19, luciferin-H EGE luminescence; hits give high values; 0 = fully inhibited enzyme, 1 = untreated enzyme | activation factor at 5 µM | 96,000 tested, under 10 active | AID 1025;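 active = activation factor of at least 2 at 5 µM in the primary screen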;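 note: 0 = wells with 2.5 mM tranylcypromine and 1 = vehicle-only wells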
Target sequence (P33261 whole entry, looked up): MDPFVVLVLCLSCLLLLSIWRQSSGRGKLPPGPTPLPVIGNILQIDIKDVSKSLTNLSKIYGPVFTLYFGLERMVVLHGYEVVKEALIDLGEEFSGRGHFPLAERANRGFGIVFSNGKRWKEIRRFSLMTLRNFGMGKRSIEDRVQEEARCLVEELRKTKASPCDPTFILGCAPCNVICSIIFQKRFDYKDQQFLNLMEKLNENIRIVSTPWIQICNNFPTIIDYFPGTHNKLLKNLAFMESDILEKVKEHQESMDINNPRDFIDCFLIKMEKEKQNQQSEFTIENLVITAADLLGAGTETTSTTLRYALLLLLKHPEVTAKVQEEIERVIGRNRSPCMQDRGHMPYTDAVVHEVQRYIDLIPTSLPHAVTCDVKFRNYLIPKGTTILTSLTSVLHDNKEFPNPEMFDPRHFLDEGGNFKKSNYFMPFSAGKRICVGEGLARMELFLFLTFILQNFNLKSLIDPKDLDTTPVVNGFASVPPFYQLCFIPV
CYP2C9 act – CYP2C9 (human) activation. P11712. recombinant CYP2C9, luciferin-H conversion, luminescence; hits give high values; factor 1 = untreated enzyme, 0 = blocked. activation factor at 5 µM. actives 1.4% (n = 96,000). AID 1024;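 active = activation factor of 2 or more for CYP2C9 at a 5 µM dose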;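 note: 0 = sulfaphenazole-blocked wells and 1 = vehicle-only wells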
CYP2C19 inhib – human CYP2C19 inhibition; actives 21% (n = 96,000); AID 778; inhibition, % at 5 µM; P33261; CYP2C19 Supersomes, luciferin-H EGE luminescence, 30 min;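 active = CYP2C19 inhibition above a set limit at 5 µM in the primary screen, cut at about 50% in these data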;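 note: plate controls were negative control wells for no effect and 2.5 mM tranylcypromine positive control for full effect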
CYP2C9 inhib – inhibitors of human CYP2C9. P11712. CYP2C9 Supersomes, luciferin-H conversion, luminescence. inhibition, % at 5 µM. actives 20% (n = 96,000);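 active = blocking of liver enzyme CYP2C9 beyond about 50% at 5 µM, limit read from the data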
* hit, by the source's call; . = no result given.

SMILES	Cav32 inh	CYP2C19 act	CYP2C9 act	CYP2C19 inhib	CYP2C9 inhib
COc1ccc(S(=O)(=O)N2CCN(C)CC2)cc1C	-0.329	0.9	1.5	13.9	-46.3
Cc1ccc(NC(=O)c2cc3c(s2)CCC3)cc1S(=O)(=O)N1CCOCC1	0.249	1.3	1	-34.4	-0.3
CCCc1ccc(-c2cc(N)n[nH]2)cc1	0.413	1	1.2	-1.8	-18.9
COc1cccc(-c2cc(C(=O)Nc3cccc(O)c3)no2)c1	0.524	1.1	2.3*	-7.2	-129.8
COc1ccc(N(C)S(=O)(=O)c2cccc3cccnc23)c(OC)c1	-0.0531	0.4	0.8	60.3*	16.3
c1cnc2c(C3NCCc4c3[nH]c3ccccc43)cccc2c1 (stereo not drawn)	-0.0869	.	.	.	.
COc1ccc(CNS(=O)(=O)c2ccccc2Br)cc1	-1.07	.	.	.	.
Cc1ccc(S(=O)(=O)N2C(=S)SCC2(C)C)cc1	0.167	0.3	1.1	74.1*	-7.2
Cc1nc2ccc(NC(=O)N3CCN(c4ccccn4)CC3)cc2s1	0.232	0.8	0.2	22.0	80.3*
CC(=O)Nc1cc(NC(C)=O)cc(C(=O)OCC(=O)N2CC(C)OC(C)C2)c1 (stereo not drawn)	0.335	1.1	0.9	-9.9	6.1
Cc1ccc2[nH]c3c(c2c1)CN(C(=O)CN1CCN(c2cccc(C)c2C)CC1)CC3	-3.14	0.5	0.1	49.1	88.7*
C=CCc1cccc(CNc2nc3ccccc3n2CC)c1O	-1.63	0.6	2.1*	42.9	-105.6
CCOC(=O)c1c(C)[nH]c(C(=O)Nc2ccc3c(c2)OCO3)c1C	.	0.1	0.7	86.0*	34.5
COc1ccc(S(=O)(=O)Nc2ccc(O)c(Sc3ncn[nH]3)c2)cc1	-0.322	.	.	.	.
c1csc(-c2nn3c(C4COc5ccccc5O4)nnc3s2)c1 (stereo not drawn)	.	0.4	0.5	57.9*	51.2*
CC(=O)c1cc(F)c(N2CCN(C(=O)COc3ccc(F)cc3)CC2)cc1C	0.246	.	.	.	.
COC(=O)C1=C(CSCc2ccco2)NC(=O)NC1c1cc(C)ccc1C (stereo not drawn)	0.245	0.1	0.2	91.0*	79.7*
COC(=O)C1=C(CSc2nc3ccccc3o2)NC(=O)NC1c1cc(C)ccc1C (stereo not drawn)	.	0.2	0.2	77.0*	78.5*
Cn1c(=O)c2c3c(sc2n2c(SCC(N)=O)nnc12)CC(C(C)(C)C)CC3 (stereo not drawn)	4.19*	0.4	0.9	57.5*	14.4
c1ccc(N=P(c2nc3ccccc3o2)(N2CCOCC2)N2CCOCC2)cc1	0.448	1.1	1.1	-6.2	-12.4
CCOC(=O)C1CN(S(=O)(=O)c2cccc(C(F)(F)F)c2)c2cc(CC(=O)OC)ccc2O1 (stereo not drawn)	-3.5	0.2	0.4	78.7*	59.9*
COc1cccc(-c2csc(N3CCN(Cc4ccccc4)CC3)n2)c1	-0.0417	0.9	0.8	12.6	23.7
CCOC(=O)c1ccc(NC(=O)CCc2nc(-c3ccccc3Cl)no2)cc1	-3.78*	0.8	0	24.7	95.6*
Cc1cc(N2C(=O)C3C4c5ccccc5C(c5ccccc54)C3C2=O)no1 (stereo not drawn)	.	0.2	0.4	80.0*	59.2*
C=CCc1ccccc1OCC(=O)OCCNC(=O)c1cccnc1	0.159	0.9	0.8	9.7	17.5
SMILES	Cav32 inh	CYP2C19 act	CYP2C9 act	CYP2C19 inhib	CYP2C9 inhib
Cc1cc(C)c(Cc2c(C)nc3c(C(=O)NCc4ccco4)cnn3c2C)c(C)c1	-0.079	0.9	0.2	7.6	78.5*
Cc1onc(-c2ccccc2)c1C(=O)Nc1sc2c(c1C#N)CCC2	-1.9	1	0.3	3.7	68.5*
CC/C(=N\O)c1ccc(O)c(OC)c1	1.77	1	1	2.7	-2.2
CCn1c(CNc2ccc(F)cc2)nnc1SCC(=O)Nc1ccc(OC)cc1OC	-1.29	0.5	0.9	50.0*	11.2
O=C(NCCCN1CCOCC1)c1onc(CSc2ccncc2)c1C(=O)NCCCN1CCOCC1	-0.279	.	.	.	.
COc1cc(NC(=O)CCCC(=O)OCC(F)(F)C(F)F)nc(OC)n1	0.717	0.2	1.3	75.8*	-32.2
O=C1C2C3C=CC(O3)C2C(=O)N1CC(O)c1ccccc1 (stereo not drawn)	0.643	0.9	1.1	7.6	-7.2
CCOc1ccc(C(C)=O)cc1Cn1nc(C(=O)O)c2ccccc2c1=O	-0.774	1	0.9	1.9	5.3
CCOC(=O)C1C(=O)CC(C)(O)C(C(=O)OCC)C1c1ccccc1OC (stereo not drawn)	-0.0661	1	1.1	-4.4	-9.8
O=C(OCc1ccccn1)c1ccc(COc2ccccc2Cl)o1	-1.24	0.4	0.7	60.9*	25.5
c1nc(N2CCOCC2)c2c3c(sc2n1)CCCC3	.	0.4	0.8	64.6*	24.0
COC(=O)N1CCN(S(=O)(=O)c2ccc(F)cc2)CC1	0.764	.	.	.	.
O=C(O)C1CC(=O)N(Cc2ccc3c(c2)OCO3)C1 (stereo not drawn)	-3.25	1.2	1.2	-18.5	-21.9
O=C(c1ccc(Cl)cc1)N1CCN(c2cc(=O)[nH]nc2-c2ccccc2)CC1	-0.476	1.1	1	-8.7	2.0
CC(C)n1c(N2CCN(C(=O)N3CCCCC3)CC2)nc2ccccc21	1.78	0.8	1.3	15.4	-28.4
COc1ccc(C)cc1S(=O)(=O)NC1CCCC1	0.764	0.2	0.7	83.4*	26.3
CCOC(=O)c1ccc(NC(=O)CC2SCCNC2=O)cc1 (stereo not drawn)	-0.0513	1	1.2	2.7	-20.0
COc1cc(NC(=S)N2CCN(C(c3ccccc3)c3ccccc3)CC2)cc(OC)c1	-1.19	0.7	0.6	32.0	37.6
CCCCN(NC(C)=O)c1nc(Cl)nc(NC(C)C)n1	0.792	1	1	-4.2	-1.6
O=C(O)CC(c1cccc(Cl)c1)n1cccc1 (stereo not drawn)	0.0207	1	0.6	1.1	39.4
O=C1c2ccccc2NC(c2ccccc2)N1c1ccc(O)cc1 (stereo not drawn)	0.0296	0.8	0.6	21.1	44.6
CC(C)(C)OC(=O)N[C@@H](CCCCNC(=O)OCc1ccccc1)c1nnc([C@H](CCCCNC(=O)OCc2ccccc2)NC(=O)OC(C)(C)C)o1	-2.82*	.	.	.	.
COc1cc(S(=O)(=O)N2CCN(c3ccccc3)CC2)ccc1Cl	0.286	0.7	0.9	28.9	6.3
Cc1ccc(C)c(/C=N/NC(=S)NCCc2ccccc2)c1	-0.286	1	0.9	-0.5	8.9
O=S(=O)(Nc1nc2ccccc2[nH]1)c1ccc2ccccc2c1	-2.95	0.3	0.6	74.4*	44.0
SMILES	Cav32 inh	CYP2C19 act	CYP2C9 act	CYP2C19 inhib	CYP2C9 inhib
O=S(=O)(Nc1nccs1)c1ccc(NS(=O)(=O)c2cccs2)cc1	-1.25	1.1	0.1	-11.0	89.6*
Cc1ccc(C(=O)CSc2nnc(-c3cccnc3)n2N)cc1	0.214	1	1	1.7	2.9
COc1cc(C)ccc1OCCOc1ccccc1Cl	-0.955	0.3	0.7	70.0*	28.4
COC(=O)c1sc(S(=O)(=O)NCc2ccccc2)c(C(=O)OC)c1C	-0.97	0.2	0.4	83.4*	60.0*
CCOC(=O)C(C)CC(C)C(=O)N1CCOCCOCCN(C(=O)C(C)CC(C)C(=O)OCC)CCOCC1 (stereo not drawn)	.	0.9	0.9	10.5	8.3
Cc1ccc(C(CC(=O)NCc2ccco2)c2ccc(OC(C)C)cc2)cc1 (stereo not drawn)	-5.1*	.	.	.	.
